Holding throughout (test): growth inhibition (% activity, log2 RLU normalised to DMSO / staurosporine); higher = more growth inhibition
What all share (conditions): 33 µM

One assay concerns DIPGX29 (H3.3 K27M diffuse intrinsic pontine glioma line). Summed up:
(§1)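 On Geltrex-coated 384-well plates, pHGG cell lines and H9-derived neural stem cells were grown with approved drugs pinned in at a single final concentration of about 33 μM, in triplicate, for 7 days at 37 °C, 5% CO2. Per-plate normalisation of log2-transformed CellTiter-Glo luminescence to % activity between solvent and positive control wells followed. Each growth-inhibition value is the median over the replicates.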

Another assay deals with DIPGX37 (H3.3 K27M diffuse intrinsic pontine glioma line). Summed up: as §1
The subject of another assay is DIPGX7 (H3.3 K27M diffuse intrinsic pontine glioma line). In outline: as §1
The next assay has as its system DIPGX9 (diffuse intrinsic pontine glioma line). In outline: as §1
The next assay has as its system HGGX39 (paediatric high-grade glioma line). Summed up: as §1
A further assay deals with HGGX6 (H3.3 G34R paediatric high-grade glioma line). In outline:
as §1

The test system of the next assay is HNSC. In outline: as §1
Another assay deals with SUDIPGIV (diffuse intrinsic pontine glioma line)
In outline: as §1

The next assay has as its system SUDIPGVI (diffuse intrinsic pontine glioma line)
In outline: as §1

For a further assay, the system named is SUDIPGXIII (diffuse intrinsic pontine glioma line)
Summed up: as §1

Several values for one entry are separate records, joined by “and”; a condition that tells them apart may be missing. Equal entries are not always repeated.

`Clc1ccc2c(c1)C(N1CCNCC1)=Nc1ccccc1O2`: the growth inhibition was 0.461% in the assay on DIPGX29; 1.52% in the assay with DIPGX37; 1.07% with DIPGX7; 1.29% in the assay on DIPGX9; 4.43% in the assay on HGGX39; -0.239% in the assay on HGGX6. The growth inhibition in the assay on HNSC worked out at 0.635%; in the assay with SUDIPGIV, 0.284%; with SUDIPGVI, 2.1%; in the assay with SUDIPGXIII, 0.741%.

For `N=c1nc(N2CCCCC2)cc(N)n1O`, the growth inhibition in the assay on DIPGX29 was 0.473%; in the assay on DIPGX37 it was -0.191%; with DIPGX7, 0.732%; in the assay with DIPGX9, -0.0641%; in the assay on HGGX39, -0.0574%; with HGGX6, -3.42%. Besides, the growth inhibition is 1.05% with HNSC, -0.657% in the assay on SUDIPGIV, 1.35% in the assay on SUDIPGVI and -1.69% in the assay on SUDIPGXIII.

Consider `C[C@]12CC[C@@H]3c4ccc(O)cc4CC[C@H]3[C@@H]1CC[C@@H]2O`, for which the growth inhibition is -1.16% in the assay on DIPGX29; 1.54% in the assay on DIPGX37; -0.611% with DIPGX7; -0.154% with DIPGX9; 0.663% with HGGX39; 2.45% in the assay on HGGX6. For the same compound, the growth inhibition in the assay with HNSC was -4.69%; in the assay with SUDIPGIV it was -0.561%; in the assay with SUDIPGVI, -3.66%; in the assay with SUDIPGXIII, 1.49%.

With `C[C@@]12C[C@@]3(O)O[C@@H](O1)[C@]1(COC(=O)c4ccccc4)[C@H]3C[C@@]12O[C@@H]1O[C@H](CO)[C@@H](O)[C@H](O)[C@H]1O`, the growth inhibition with DIPGX29 is -0.664%; with DIPGX37, 0.987%; with DIPGX7, -0.876%; in the assay with DIPGX9 it was 1.21%; with HGGX39 it was -0.682%; with HGGX6, 1.84%. Also, the growth inhibition with HNSC was -1.36%; in the assay with SUDIPGIV, -1.25%; with SUDIPGVI it was 0.677%; in the assay with SUDIPGXIII it was -13.1%.

Take `O=C1Cc2cc(CCN3CCN(c4nsc5ccccc45)CC3)c(Cl)cc2N1`: the growth inhibition in the assay on DIPGX29 was 1.66%; in the assay on DIPGX37 it was 1.3%; with DIPGX7 it was 10.1%; in the assay with DIPGX9 it was 1.16%; with HGGX39, 3.71%; in the assay on HGGX6 it was 2.44%. The growth inhibition is 1.23% in the assay with HNSC, 2.05% in the assay with SUDIPGIV, -3.95% with SUDIPGVI and 3.01% in the assay with SUDIPGXIII.

With `CN1C(CCl)Nc2cc(Cl)c(S(N)(=O)=O)cc2S1(=O)=O` (centres undefined), the growth inhibition was determined as 1.82% in the assay on DIPGX29; 1.82% in the assay on DIPGX37; 1.38% in the assay with DIPGX7; 0.87% in the assay on DIPGX9; 2.55% with HGGX39; 3.08% in the assay on HGGX6. Besides, the growth inhibition is 1.19% in the assay on HNSC, 0.139% with SUDIPGIV, 1.21% in the assay on SUDIPGVI and -13.7% in the assay with SUDIPGXIII.

Take `O=C(O)CCCN1CCC(O[C@@H](c2ccc(Cl)cc2)c2ccccn2)CC1`: the growth inhibition in the assay with DIPGX29 was -0.326%; with DIPGX37, 0.504%; in the assay with DIPGX7, -0.839%; with DIPGX9, -1.86%; with HGGX39, 0.636%; in the assay with HGGX6, -0.646%. In addition, the growth inhibition in the assay on HNSC is -1.58%; in the assay on SUDIPGIV it was -0.161%; in the assay on SUDIPGVI, 0.268%; in the assay on SUDIPGXIII, 0.355%.

For the compound `Nc1nc(=O)c2c([nH]1)NCC(CNc1ccc(C(=O)N[C@@H](CCC(=O)O)C(=O)O)cc1)N2C=O` (some centres undefined), the growth inhibition was -0.552% in the assay on DIPGX29; 0.652% in the assay with DIPGX37; -1.46% with DIPGX7; -0.907% with DIPGX9; -0.954% with HGGX39; -0.876% with HGGX6. In addition, the growth inhibition with HNSC is 0.438%; with SUDIPGIV, -1.59%; with SUDIPGVI it was 0.511%; in the assay on SUDIPGXIII it was -0.342%.

Turning to `NCC(=O)CCC(=O)O`, the growth inhibition in the assay with DIPGX29 is -0.565%; with DIPGX37, 0.832%; with DIPGX7, -1.28%; in the assay with DIPGX9, 0.54%; in the assay on HGGX39, 0.759%; in the assay on HGGX6 it was 1.54%. Moreover, the growth inhibition in the assay with HNSC is -1.87%; in the assay on SUDIPGIV, 0.45%; in the assay with SUDIPGVI, 0.00902%; with SUDIPGXIII, 0.537%.

Take `CS(=O)(=O)CCNCc1ccc(-c2ccc3ncnc(Nc4ccc(OCc5cccc(F)c5)c(Cl)c4)c3c2)o1`: the growth inhibition was 6.23% and 13.7% in the assay on DIPGX29; 3.79% and 6.67% in the assay with DIPGX37; 8.64% and 16.6% with DIPGX7; 4.74% and 6.77% in the assay with DIPGX9; 7.08% and 12.7% in the assay on HGGX39; 3.29% and 14.5% in the assay on HGGX6. The growth inhibition in the assay on SUDIPGIV is 3.14% and -0.238%; in the assay with SUDIPGVI, -6.01% and 3.84%; in the assay on SUDIPGXIII, 0.448% and 1.79%.

As for `Nc1cc(C(Cl)=C(Cl)Cl)c(S(N)(=O)=O)cc1S(N)(=O)=O`, the growth inhibition is 0.128% in the assay on DIPGX29; 3.1% with DIPGX37; 1.7% in the assay on DIPGX7; 0.825% with DIPGX9; 2.48% in the assay on HGGX39; 1.57% with HGGX6. Besides, the growth inhibition is 1.89% in the assay on HNSC, 1.51% with SUDIPGIV, -1.12% in the assay with SUDIPGVI and 1.37% with SUDIPGXIII.

Regarding `CC[C@]1(O)C[C@@H]2CN(CCc3c([nH]c4ccccc34)[C@@](C(=O)OC)(c3cc4c(cc3OC)N(C)[C@H]3[C@@](O)(C(=O)OC)[C@H](OC(C)=O)[C@]5(CC)C=CCN6CC[C@]43[C@@H]65)C2)C1`, the growth inhibition with DIPGX29 worked out at 13%; in the assay on DIPGX37 it was 14%; in the assay with DIPGX7 it was 13.2%; with DIPGX9, 22%; in the assay with HGGX39, 17.1%; in the assay on HGGX6, 11.5%. Moreover, the growth inhibition in the assay on HNSC came to 55.5%; in the assay with SUDIPGIV, 32%; in the assay on SUDIPGVI, 16.1%; with SUDIPGXIII, 18.3%.

In the case of `C=C[C@]1(C)C[C@@H](OC(=O)CS[C@@H]2C[C@H]3CC[C@@H](C2)N3C)[C@]2(C)[C@H](C)CC[C@]3(CCC(=O)[C@H]32)[C@@H](C)[C@@H]1O`, the growth inhibition with DIPGX29 is 4.15%; with DIPGX37, 2.94%; in the assay on DIPGX7, 3.25%; in the assay on DIPGX9 it was 4.84%; in the assay on HGGX39, 11.9%; in the assay with HGGX6, 5.9%. In addition, the growth inhibition in the assay on HNSC is 7.78%; in the assay on SUDIPGIV, 12%; with SUDIPGVI, 5.01%; with SUDIPGXIII, 5.37%.

For the origin of these results see the supplement of paper PMC8253809.
